Hits are enriched below; roughly 5.5% of the tested compounds scored in any of these assays.
FBPA coupling cs: counter-screen for Giardia aldolase inhibitors: coupling enzyme system. activity change, negative = inhibition, % at 58.2 µM, hits read low. coupling enzyme system counterscreen, AmpLite Red fluorescence. 290,000 compounds, 0.67% hits; in the data active = activity change below about -30%
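Compounds tested against the coupling enzymes alone at 57.5 uM final; readout was AmpLite Red fluorescence (525/598 nm) after 20 min at RT.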
Sfp inh: Sfp phosphopantetheinyl transferase inhibition; Potency, µM, without a hit: largest response in the series, negative = inhibition, usual class: inhibitors; Biochemical Sfp PPTase activity, qHTS; Q9F4F7; 310,000 compounds, 3.5% hits;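 note: the enzyme is Sfp with the accession as filed and its product quenches rhodamine fluorescence; potency is the fitted concentration of half-maximal effect; 0% = enzyme reaction without inhibitor and -100% = no enzyme wells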
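With Hepes-Na pH 7.6 buffer containing 10 mM MgCl2, Sfp (15 nM) modified BHQ-2-YbbR (12.5 uM) using rhodamine-CoA (5 uM). Two reads 30 minutes apart at 525/598 nm yielded each well's rate.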
Giardia kill: Giardia lamblia killing | Giardia lamblia trophozoite viability | activity change, % at 7.66 µM, hits read low | 340,000 compounds, 0.15% hits | AID 540267; in the data active = activity change below about -80%; inconclusive = between about -30% and that limit;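 note: parasites exposed to compound for two days anaerobically before the ATP read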
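Trophozoites 100 cells/well + cpd; 48 hrs, 37 deg C, anaerobic. ATPLite 1-Step added, 15-30 min RT, luminescence read (ATP-based viability).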
ELG1 DNA repair: ELG1-dependent DNA repair inhibition | HEK293T ELG1-luciferase reporter, luminescence, 16 h; DNA damage induced by 5-fluorouridine | Potency, µM (top dose mostly 46.1 µM), for the others: at the highest dose activity change, negative = inhibition, most hits filed as inhibitors | 330,000 compounds, 2.3% hits; note: potency is the fitted concentration of half-maximal effect; nearly all actives have a fitted effect of over 55% in size
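HEK293T cells expressing luciferase-tagged ELG1 (2,000/well) received 5-Fluorouridine plus compound or DMSO for 16 hr at 37 °C. Luciferase was read by ONE-Glo luminescence after 30 min at room temperature.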
* = called active by the depositor; ? = inconclusive; · = not tested or not shown. Unless noted, calls come from the whole dose curve; as a rule, active = well fitted curve in the direction sought with a large enough effect; inconclusive = small, poorly fitted or top-dose-only effect, or another doubt; inactive = no such curve, though single readings can be large; an effect the other way counts as inactive or inconclusive. Unless noted, % is set by controls: 0 for no effect and ±100 for the full control effect.

SMILES	FBPA coupling cs	Sfp inh	Giardia kill	ELG1 DNA repair
Cc1ccc(C(=O)OCC(=O)NCc2ccco2)cc1	1	-2%	-5	13%
O=C(NCc1ccco1)c1cc(-c2cccs2)nc2ccccc12	0	-18%	-1	15µM*
COc1ccc(Cn2c(C3CCCCC3)nc3c(c(=O)c4ccccc4n3C)c2=O)cc1	2	9%	-22	?
COc1ccc(/C=N/NS(=O)(=O)c2ccccc2)cc1OC	1	10%	-13	18µM*
COc1ccc(S(=O)(=O)N2CCOC2CNC(=O)C(=O)NCCc2ccc(OC)c(OC)c2)cc1C (stereo not given)	2	5%	-6	15µM*
COc1cc(-c2nnc(SCc3cc(=O)oc4cc(C)ccc34)o2)cc(OC)c1OC	5	2%	5	12µM*
Cn1c(SCC(=O)N2c3ccccc3Sc3ccc(Cl)cc32)nnc1-c1ccco1	-1	-18%	11	18µM*
COc1ccc(OCCn2nnc(-c3ccc(Cl)cc3)n2)cc1	2	7%	-4	?
CCCn1nnnc1SCC(=O)c1ccc(NC(C)=O)cc1	1	79µM*	-10	23%
O=C(Nc1ccccc1N1CCN(C(=O)c2ccc(Cl)cc2)CC1)c1cc2ccccc2o1	-2	11%	-8	?
CC(C)C(=O)OC/C(O)=C(\C#N)c1nc2ccccc2[nH]1	-9	12%	8	-9%
CCN1C/C(=C/c2cccc([N+](=O)[O-])c2)C(=O)/C(=C/c2cccc([N+](=O)[O-])c2)C1	1	-22%	-20	2.6µM*
COc1ccccc1N(CC(=O)Nc1ccccc1)S(=O)(=O)c1cccs1	·	·	-21	-2%
O=C1Nc2cccnc2N(C(=O)CCl)c2ccccc21	-1	-5%	-20	21µM*
Cc1nc(NC(=O)CC(C)C)sc1-c1csc(Nc2ccc(Cl)cc2)n1	0	-5%	2	23µM*
COc1ccc(/C=N/NC2=NS(=O)(=O)c3ccccc32)cc1	3	-5%	-6	1%
COc1ccc([C@@H]2CC(=O)c3c(O)cc(O[C@@H]4O[C@H](CO)[C@@H](O)[C@H](O)[C@H]4OC4O[C@@H](C)[C@H](O)[C@@H](O)[C@H]4O)cc3O2)cc1O (stereo not given in full)	1	-5%	·	·
Cc1cccc(NC(=S)N(Cc2cccs2)Cc2cc3cc(C)ccc3[nH]c2=O)c1	2	13%	12	?
O=C(c1cccc(S(=O)(=O)N2CCCCC2)c1)N1CCCCC1	0	20%	11	4%
CCN(CC)S(=O)(=O)c1cccc(NC(=O)Nc2cccc(C(F)(F)F)c2)c1	-3	-8%	15	13µM*
CN1C2CCC1CC(OC(=O)C(O)c1ccccc1)C2 (stereo not given)	2	35%	·	·
CCOc1cccc(/C=N/NC(=S)Nc2cc(S(=O)(=O)N3CCOCC3)ccc2N2CCOCC2)c1O	1	8%	-15	5.8µM*
COc1cccc(NC(=O)CN(c2ccccc2OC)S(=O)(=O)c2cccs2)c1	·	·	-3	21µM*
Nc1ccccc1S(=O)(=O)NCCCCc1ccccc1	0	0%	0	2%
Cc1ccc(S(=O)(=O)/N=C(/NC(=S)Nc2ccccc2)c2ccccc2)cc1	3	-15%	1	?
SMILES	FBPA coupling cs	Sfp inh	Giardia kill	ELG1 DNA repair
COc1ccc(S(=O)(=O)N2CCCCC2)cc1NC(=O)CN(Cc1ccco1)Cc1ccco1	·	·	13	?
CCOC(=O)c1c(-c2ccc(C)cc2)csc1NC(=O)CCN1CC(C)OC(C)C1 (stereo not given)	1	16µM*	6	?
c1ccc(C2=NNC(=NC3CC3)SC2)cc1	3	45µM*	-9	?
CC(=O)Nc1ccc(/C=N/Nc2nncc3ccccc23)cc1	2	89µM*	-6	?
CN1CCN(C(=S)C(=O)Nc2ccccc2)CC1	2	50µM*	4	4%
CN1CCN(/N=C/c2nc(-c3cccc([N+](=O)[O-])c3)n3ccccc23)CC1	-28	79µM*	-24	0%
CSCC[C@H](NC(=O)C1CCC(CNC(=O)[C@@H]2CCCN2C(=O)OC(C)(C)C)CC1)C(=O)O (stereo not given in full)	1	10%	20	22%
COC(=O)N/N=C/c1cn(Cc2ccccc2F)c2ccccc12	4	-7%	14	21µM*
CC(C)c1ccc2[nH]c3c(c2c1)CCC/C3=N\NC(=O)c1ccncc1	1	10%	-3	18µM*
